BAZ2B inh: BAZ2B (human) inhibition | Q9UIF8 | AlphaScreen BAZ2B-H3K14Ac peptide displacement | Potency, µM (series often up to 114 µM), for inactives: at the highest dose activity change, negative = inhibition, hits mostly inhibitors | 360,000 tested, 4.4% active | AID 504333; further: on the % scale 0 is the no-effect control and ±100 the full control effect; nearly all actives have a fitted effect of over 60% in size
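Compounds, titrated to a top concentration of 110 uM, were incubated 30 min at room temperature with preformed BAZ2B/acetyl-K14 H3 peptide complex (50 nM each). Proximity signal was measured by AlphaScreen after 20 min with beads.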
L3MBTL1 block: blocks human L3MBTL1. Q9Y468. AlphaScreen L3MBTL1–H3K9me1 peptide binding. Potency, µM (titrated, usually from 57.1 µM), without a hit: top-dose activity, negative = inhibition, most hits filed as inhibitors. 230,000 tested, 0.66% active. AID 485360; further: on the % scale 0 is the no-effect control and ±100 the full control effect; nearly all actives have a fitted effect of over 60% in size
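L3MBTL1 (50 nM) pre-complexed 30 min with biotinylated H3(1-15)K9me1 peptide (75 nM), then compounds added for 30 min at room temperature; AlphaScreen streptavidin donor/nickel chelate acceptor beads (10 ug/mL final) read after 30 min dark incubation.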
HP1b chromo inh: HP1-beta chromodomain-methylated histone interaction inhibition | AlphaScreen HP1-beta / biotin-H3K9me3 peptide binding | Potency, µM (doses to about 114 µM), inactives show at the top dose activity change, negative = inhibition, most hits filed as inhibitors | 390,000 tested, 0.56% active | AID 540317; further: nearly all actives have a fitted effect of over 70% in size
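HP1-beta protein (50 nM final) preincubated 30 min at room temperature with biotinylated H3(1-18)K9me3 peptide (50 nM) in PBS pH 7.4, 0.01% Tween-20, then compound added for 30 min. AlphaScreen streptavidin donor/nickel chelate acceptor beads (10 ug/mL final), 30 min dark, luminescence read.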
JMJD2A Tudor: blocks the human JMJD2A Tudor domain; AlphaScreen JMJD2A-Tudor / H3K4me3 peptide binding; 390,000 tested, 4.4% active; O75164; Potency, µM (top dose mostly 114 µM), without a hit: at the top dose activity change, negative = inhibition, hits mostly inhibitors; further: on the % scale 0 is the no-effect control and ±100 the full control effect; nearly all actives have a fitted effect of over 50% in size
G9a inh: blocks human histone lysine methyltransferase G9a; 350,000 tested, 8.8% active; G9a H3K9 monomethylation, AlphaScreen, 2 h; Potency, µM (titrated, usually from 102 µM), for the others: at the top dose activity, negative = inhibition, actives largely listed as inhibitors; further: on the % scale 0 is the no-effect control and ±100 the full control effect; nearly all actives have a fitted effect of over 75% in size
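AlphaScreen detection with an anti-monomethyl H3K9 antibody quantified product after a 2 h room-temperature reaction containing 500 nM biotinylated H3K9 peptide, 20 µM SAM and 20 nM enzyme, which had been preincubated 15 min with compound.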
Sfp PPTase inh: inhibitors of Bacillus subtilis Sfp phosphopantetheinyl transferase; Potency, µM, inactives show largest response in the series, negative = inhibition, actives largely listed as inhibitors; Biochemical Sfp PPTase activity, qHTS; Q9F4F7; 310,000 tested, 3.5% active;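 further: the enzyme is Sfp with the accession as filed and its product quenches rhodamine fluorescence; 0% = enzyme reaction without inhibitor and -100% = no enzyme wells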
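Fluorescence-quenching assay: 15 nM Sfp-PPTase preincubated 15 min at room temperature with compound, then 5 uM rhodamine-CoA and 12.5 uM BHQ-2-labelled YbbR peptide added. Fluorescence (ex 525/em 598 nm) read at start and after 30 min; difference gives rate.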
* hit, by the source's call; ? = inconclusive; . = no result shown; [ ] = remark or other dose. Rows were chosen to be rich in hits. Some 12% of all compounds tested hit in one or more screens of this group. The call rests on the fitted dose curve; in most records, active means well fitted curve in the direction sought with a large enough effect; inconclusive means small, poorly fitted or top-dose-only effect, or another doubt; inactive means no such curve, though single readings can be large; an effect the other way counts as inactive or inconclusive. Potency means the concentration at half of the fitted maximal effect.

SMILES | BAZ2B inh | L3MBTL1 block | HP1b chromo inh | JMJD2A Tudor | G9a inh | Sfp PPTase inh
CCN1/C(=C/c2cc[n+](CCCS(=O)(=O)[O-])c3ccccc23)Sc2ccccc21 | ? | -23% | -8% | -5% | 25µM* | 3%
Cc1cc[n+](-c2[nH]c(=O)sc2/C=N/NC([S-])=Nc2ccccc2)cc1C | ? | -25% | ? | ? | 32µM* | -11%
CCN(CC)c1ccc(NC(=O)CN2CCN(c3ccccc3OC)CC2)cc1 | 35µM* | . | -18% | 45µM* | ? | .
COc1ccccc1-c1nc(S(=O)(=O)c2ccccc2)c(N2CCCCC2)o1 | -23% | . | ? | 79µM* | 25µM* | ?
O=C(Nc1ccc(F)c(Cl)c1)N1CCC(CN2CCc3ccccc3C2)CC1 | -8% | . | 3% | -20% | -40%[59 µM] | .
CCN(CC(=O)NCc1cccs1)C(=O)c1cccc(S(=O)(=O)N2CC(C)OC(C)C2)c1 (stereo unspecified) | . | -4% | 23% | -8% | . | .
C#C[C@@]1(OC(C)=O)CC[C@@H]2[C@@H]3CCC4=C[C@@H](OC(C)=O)CC[C@H]4[C@H]3CC[C@]21C | . | . | . | . | 17%[21.5 µM] | -12%
Cc1nc([N+](=O)[O-])cn1CC(=O)Nc1ccc(F)c(Cl)c1 | 4% | -6% | 6% | -16% | 13% | 30%
COc1nc(-c2ccc(Cl)cc2)ccc1-c1noc(-c2ccco2)n1 | -21% | . | 16% | -1% | 2.8µM* | -2%
O=S(=O)(c1ccccc1)N(CC1CO1)c1cccc2ccccc12 (stereo unspecified) | 4% | -2% | 29% | -9% | 20% | 3%
Cc1ccc(-c2nc3ccccc3c(=O)n2NC(=O)COc2ccccc2)cc1 | 2% | 8% | 39% | 1%[57.1 µM] | 6%[59 µM] | 11%

Compound activity as filed in PubChem.
